Hits are enriched below; roughly 6.7% of the tested compounds scored in any of these assays.
C diff HTS = inhibitors of Clostridium difficile growth | 0.25% of 86,000 active | growth activity, negative = inhibition, % at 16 µg/mL (by protocol) | Clostridium difficile clinical isolate growth, OD600, 24 h; hits give low values;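 active means mean growth activity at or below -80% and every replicate also at or below -80%; inconclusive means mean at or below -80% but some replicate above -80%; inactive means mean growth activity above -80%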;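 further: 0% = DMSO wells and -100% = levofloxacin 16 µg/mL wells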
Pf Dd2 inh = inhibitors of Plasmodium falciparum Dd2 growth | 2.3% of 94,000 active | AID 1159554 | activity change, % at 10 µM | P. falciparum Dd2 growth, SYBR Green, 72 h; hits give low values; in the data active means activity change below about -80%; inconclusive means no clear call, values can overlap the other calls
Tcruzi prolif = inhibitors of T. cruzi proliferation. inhibition, % at 8.34 µM. T. cruzi beta-gal in NIH3T3, GalScreen luminescence, 90 h. 5.9% of 77,000 active;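 active means mean inhibition above about 93%, with at least 55% of replicates each passing it, limit read from the data, passing the limit was not always enough; inconclusive means only one of those two conditions holds; inactive means neither condition holds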
Active calls of the source: *; ? = inconclusive; . = no result given; ! = not active in a repeat.

SMILES	C diff HTS	Pf Dd2 inh	Tcruzi prolif
C[C@@H]1CCCCO[C@H](CN(C)C(=O)Nc2ccc(C(F)(F)F)cc2)[C@@H](C)CN([C@H](C)CO)C(=O)c2cc(N(C)C)ccc2O1	0	-41	89
C[C@@H]1CN([C@@H](C)CO)C(=O)c2cccc(NC(=O)c3ccc(-c4nccs4)cc3)c2O[C@@H]1CN(C)S(C)(=O)=O	-1	-21	-23
C[C@@H]1CN([C@H](C)CO)C(=O)c2cc(NC(=O)c3ccncc3)ccc2O[C@H]1CN(C)C(=O)NC1CCCCC1	-3	16	.
CCC(=O)N1CCCCN2[C@H](CO)[C@@H](c3ccc(C#Cc4ccccc4)cc3)[C@@H]2C1	-4	15	86
C[C@@H]1CN([C@@H](C)CO)C(=O)c2cccc(NC(=O)C3CCCCC3)c2O[C@@H]1CN(C)Cc1ccc(C(=O)Nc2ccccc2N)cc1	0	-85*	57
C/C=C/c1ccc([C@@H]2[C@@H](CO)N3CCCCN(S(=O)(=O)c4ccc(F)cc4)C[C@H]23)cc1	28	-11	86
C[C@@H]1CN([C@@H](C)CO)C(=O)c2ccccc2-c2ccccc2CO[C@H]1CN(C)Cc1ccc(C(=O)O)cc1	.	-18	53
N#C[C@@H]1[C@H](c2ccc(C#CC3CCCCC3)cc2)[C@H](CO)N1C(=O)Nc1ccc(F)cc1	-8	-88*	.
O=C(CN1CCOCC1)N1CCCCN2[C@H](CO)[C@@H](c3ccc(-c4ccccc4F)cc3)[C@H]2C1	-16	0	22
COc1ccc2c3c([nH]c2c1)[C@H](CO)N(Cc1nccs1)CC31CCN(C(=O)C2CCOCC2)CC1	6	-8	.
CCC(=O)Nc1ccc2c(c1)C(=O)N(C)[C@H]1CC[C@@H](CC(=O)NCC3CCCCC3)O[C@@H]1CO2	-6	0	55
C[C@@H]1CN([C@H](C)CO)C(=O)c2cc(C#Cc3cccnc3)cnc2O[C@H]1CN(C)C(=O)CN(C)C	3	-31	.
Cc1ccc(S(=O)(=O)N(C)C[C@@H]2OCCCC[C@H](C)Oc3ccc(NC(=O)Nc4ccc(C(F)(F)F)cc4)cc3C(=O)N([C@@H](C)CO)C[C@@H]2C)cc1	4	-85*	.
C[C@H](CO)N1C[C@H](C)[C@@H](CN(C)S(=O)(=O)c2ccccc2)Oc2cc(C#Cc3ccncc3)ccc2S1(=O)=O	-3	-49	9
CC(C)NC(=O)Nc1cccc2c1O[C@@H](CN(C)Cc1ccc(C(=O)Nc3ccccc3N)cc1)[C@@H](C)CN([C@@H](C)CO)C2=O	-2	-20	.
CC(=O)N1CCCCN2[C@H](CO)[C@@H](c3ccc(-c4ccc(F)cc4)cc3)[C@@H]2C1	-8	9	-60
C[C@@H]1CN([C@@H](C)CO)C(=O)Cc2cc(N(C)C)ccc2O[C@@H]1CN(C)Cc1ccncc1	0	18	69
O=C(C[C@H]1C[C@H]2c3cc(NC(=O)NC4CCCC4)ccc3O[C@H]2[C@@H](CO)O1)NCc1ccccn1	2	10	.
CC=Cc1ccc2n(c1=O)C[C@@H]1[C@@H](CO)[C@H](C(=O)NCC)N(C(=O)c3cccnc3)[C@H]21 (mixture of isomers)	1	3	-23
COc1ccc2c3c(n(C)c2c1)[C@@H](CO)N(C(=O)c1ccc(F)cc1)CC31CN(CC2CCOCC2)C1	-7	-88*	.
C[C@@H]1CN([C@H](C)CO)C(=O)c2cc(NC(=O)CCC(F)(F)F)ccc2O[C@@H](C)CCCCO[C@H]1CN(C)C(=O)Nc1ccc2c(c1)OCO2	-1	-28	55
O=C(C[C@H]1C[C@@H]2c3cc(NC(=O)CC4CC4)ccc3O[C@@H]2[C@@H](CO)O1)NCc1cccc(F)c1	-4	-19	19
CCCNC(=O)Nc1ccc2c(c1)C(=O)N(C)[C@@H]1CC[C@@H](CC(=O)NC)O[C@@H]1CO2	-3	18	7
O=C(N[C@H]1C=C[C@H](CC(=O)N2CCc3ccccc3C2)O[C@@H]1CO)C1CCOCC1	-5	-2	.
CCN1[C@H](C(=O)OC)[C@@H](CO)[C@@H]2Cn3c(ccc(-c4cccc(OC)c4)c3=O)[C@@H]21	2	10	24
SMILES	C diff HTS	Pf Dd2 inh	Tcruzi prolif
O=C(NCC[C@@H]1CC[C@H](NC(=O)C2CC2)[C@@H](CO)O1)Nc1ccc(C(F)(F)F)cc1	-94*	-38	-7
C[C@@H]1CCCCO[C@@H](CN(C)Cc2ccc(Cl)c(Cl)c2)[C@H](C)CN([C@H](C)CO)C(=O)c2cc(NC(=O)Nc3ccc4c(c3)OCO4)ccc2O1	12	-88*	98
COc1ccc(-c2ccc([C@@H]3[C@H]4CN(C(=O)NC(C)C)CC(=O)N4[C@H]3CO)cc2)cc1	-1	-87*	.
O=C(CC1CC1)N1CC[C@@H]2[C@H](CO)Nc3ccc(-c4cccc(F)c4)cc3[C@@H]21	-21	-14	4
O=C(Nc1ccc(C(F)(F)F)cc1)N1C[C@@H]2N[C@H](C1)C2c1ccc(-c2cccc(F)c2)cc1 (stereo partly drawn)	-99*	-83*!	.
C[C@@H]1CN([C@@H](C)CO)C(=O)c2cccc(NC(=O)c3nc4ccccc4s3)c2O[C@H]1CN(C)C(=O)Nc1ccc2c(c1)OCO2	.	-90*	49
C[C@H]1CN([C@@H](C)CO)C(=O)Cc2cc(NC(=O)c3ccncc3)ccc2O[C@@H]1CN(C)Cc1ccc2c(c1)OCO2	1	-12	35
C/C=C/c1ccc([C@H]2[C@@H](CO)N(C(C)=O)C23CN(C(=O)NC2CCCC2)C3)cc1	-1	-22	.
COc1cccc(C#Cc2ccc([C@H]3[C@@H](C#N)N(C(=O)c4ccccn4)[C@@H]3CO)cc2)c1	-5	-66	90
COc1ccc(NC(=O)Nc2ccc3c(c2)C(=O)N([C@@H](C)CO)C[C@H](C)[C@H](CN(C)CC2CCCCC2)OCCCC[C@H](C)O3)cc1	-7	-84*	68
COc1ccc(C#Cc2ccc([C@@H]3[C@@H](CO)N4CCCCN(C(=O)Nc5cccc(F)c5)C[C@H]34)cc2)cc1	-18	-79	48
C[C@@H]1CN([C@@H](C)CO)C(=O)Cc2cc(NC(=O)Nc3ccc(F)cc3)ccc2O[C@H]1CN(C)C(=O)Nc1cccc2ccccc12	-9	-37	2
COC(=O)C[C@H]1C[C@@H]2c3cc(NS(=O)(=O)c4ccc(F)cc4)ccc3O[C@@H]2[C@@H](CO)O1	1	5	1
COc1ccc(NC(=O)N(C)C[C@H]2Oc3c(NC(=O)c4ccncc4)cccc3C(=O)N([C@@H](C)CO)C[C@H]2C)cc1	0	-10	-14
C[C@@H]1CCCCO[C@@H](CN(C)S(=O)(=O)c2ccccc2)[C@@H](C)CN([C@@H](C)CO)C(=O)c2cc(NS(=O)(=O)c3cccs3)ccc2O1	3	.	34
CCCN1[C@H](CO)[C@H](c2ccc(C3=CCCC3)cc2)[C@H]1CN(C(C)=O)C1CCCC1	3	-95*	.
